# From PubChem BioAssay
# Cycloheximide cs: counter-screen hit for Shiga toxin inhibitors, cycloheximide; max response, %; cell reporter, cycloheximide protein synthesis inhibition counterscreen; 300,000 compounds, 12% hits; in the data active means max response mostly above about 13%, no sharp cut-off; inactive means mostly below about 14%; further: read at 38.3 µM for the half of the compounds with a filed dose; 0% is about no effect
# VACV mCherry inh: vaccinia inhibition (mCherry reporter); Vaccinia virus mCherry reporter infection, fluorescence; Potency, µM (top dose mostly 36.5 µM), inactives show at the highest dose activity change, negative = inhibition, actives largely listed as inhibitors; 310,000 compounds, 0.63% hits; calls by dose curve; tested in A549 cells; further: potency means the concentration at half of the fitted maximal effect; on the % scale 0 is the no-effect control and ±100 the full control effect; nearly all actives have a fitted effect of over 35% in size
# Shiga toxin inh: Shiga toxin inhibition | Vero cells, Shiga toxin protein synthesis inhibition reporter | inhibition, % at 38.7 µM | 290,000 compounds, 9.2% hits; in the data active means inhibition mostly above about 28%, no sharp cut-off; inactive means mostly below about 43%; further: 0% is about no effect
# Marburg entry inh: inhibitors of Marburg virus binding or cell entry; Marburg virus pseudotyped entry inhibition, cell reporter; Potency, µM (top dose mostly 37.8 µM), inactives show top-dose activity change, negative = inhibition, most hits filed as inhibitors; 300,000 compounds, 1.8% hits; AID 540276; calls by dose curve; tested in HEK293 cells; further: potency means the concentration at half of the fitted maximal effect; on the % scale 0 is the no-effect control and ±100 the full control effect
# Lassa entry inh: inhibitors of Lassa virus binding or cell entry | AID 540256 | Lassa virus pseudotype entry inhibition, cell reporter | 300,000 compounds, 1.2% hits | Potency, µM (titrated, usually from 37.9 µM), without a hit: at the highest dose activity change, negative = inhibition, most hits filed as inhibitors; calls by dose curve; tested in HEK293 cells; further: potency means the concentration at half of the fitted maximal effect; on the % scale 0 is the no-effect control and ±100 the full control effect; nearly all actives have a fitted effect of over 50% in size
# Vaccinia Venus: vaccinia inhibition (Venus reporter) | Vaccinia virus Venus reporter expression, fluorescence | Potency, µM (series often up to 36.5 µM), inactives show at the top dose activity change, negative = inhibition, actives largely listed as inhibitors | 330,000 compounds, 0.46% hits | AID 720580; calls by dose curve; tested in A549 cells; further: potency means the concentration at half of the fitted maximal effect; on the % scale 0 is the no-effect control and ±100 the full control effect; nearly all actives have a fitted effect of over 30% in size
# * hit, by the source's call; i = inactive; ? = inconclusive; nt = no result given; + = active, no number; [ ] = another dose, or the depositor's remark. Only a selection was taken, and hits are over-represented in it overall.
SMILES,Cycloheximide cs,VACV mCherry inh,Shiga toxin inh,Marburg entry inh,Lassa entry inh,Vaccinia Venus
O=C(c1ccc(S(=O)(=O)c2cccc(Cl)c2)c([N+](=O)[O-])c1)N1CCN(c2ccccn2)CC1,22.2*,-16.8%,-11.8,7.08µM*,?,-7.8%
CC(=O)COc1ccc2c(C)c(-c3ccccc3)c(=O)oc2c1,45.1*,i,58.2*,-25.4%[46.1 µM],-9.5%,-14.7%
COc1cccc(N=Nc2ccc(O)c3ncccc23)c1,12.8*,?,88.7*,?,?,?
COc1ccc2cc(C(=O)NCC(=O)O)sc(=O)c2c1OC,-1.7,-4.0%,-0.7,?,11.4%,4.8%
Cc1nc2n(c(=O)c1CCN1CCC(c3noc4cc(F)ccc34)CC1)CCCC2,-5.1,-16.6%,-6.2,11.2µM*,nt,-9.8%
CC1(C)Cc2c(cnn2-c2ccc(F)cc2)C(NC(=O)c2ccco2)C1 (stereo not given),12.6,i,22.4*,0.2%,-1.2%,-8.8%
O=[N+]([O-])c1ccc(-n2nnnc2-c2ccccc2)c([N+](=O)[O-])c1,-3.8,?,-2.5,14.6µM*,?,?
COc1ccc(S(=O)(=O)NCCc2sc3nc(-c4ccc(C)cc4)nn3c2C)cc1C,nt,-6.4%[7.34 µM],nt,nt,-33.7%[46.1 µM],-4.2%[7.34 µM]
C#CCSc1ncc(-c2ccccc2)cn1,43.6*,-9.2%,76.6*,?,15.6%,3.5%
CC(C)c1nnc(NC(=O)CSc2nnc(-c3ccco3)o2)s1,8.0,1.0%,37.3,-29.0%[46.1 µM],22.1%,-4.8%
Cc1ccc(C2N3CC4(C)CN2CC(c2ccccc2)(C3)C4=O)cc1 (stereo not given),nt,-7.6%,nt,3.0%[46.1 µM],-17.4%[46.1 µM],-15.8%
O=C(O)c1ccccc1SSc1ccccc1C(=O)O,2.5,i,-5.7,20.3%[46.1 µM],-6.6%[46.1 µM],-5.6%
C=CCC[C@H](Cc1ccc(F)cc1)C(=O)OC[C@@H](NC(=O)[C@@H](CC=C)CC(=O)N[C@@H](CO)Cc1ccccc1)C(C)(C)C,nt,?,nt,nt,nt,10µM*
CC1CCN(C(=O)CN2CCSc3ccccc32)CC1,nt,-6.6%,nt,nt,-5.1%[46.1 µM],6.2%
Cc1cccc(C(=O)NC2=NCCS2)c1,35.3*,-17.2%,56.4*,?,?,-13.0%
COc1ccc(OCC#CCN2CCCCCC2)cc1,11.7*,-7.3%,29.9,-31.9%[46.1 µM],-1.8%[46.1 µM],2.3%
COc1ccc(C(=O)O/N=C(\N)c2ccc(Cl)cc2)cc1,37.4*,nt,87.7*,nt,nt,nt
CCn1c(C)csc1=NC(=O)c1ccccc1O,55.9*,-1.9%,107.4*,?,?,-10.3%
CC1=C(C)Cc2c(nnn2-c2nc(C)nc3sc4c(c23)CCCC4)C1,nt,nt,nt,-5.1%,nt,nt
Cc1nc2ccccn2c1C(=O)N/N=C/c1ccc([N+](=O)[O-])o1,14.7,?,44.1,nt,nt,7.08µM*
COc1ccc(CN(C)c2nc(-c3cccnc3)nc3ccccc23)cc1OC,9.9,nt,15.3,nt,nt,nt
Cc1ccc(Nc2ncc(C(=O)Nc3ccc(F)cc3F)c3ccccc23)cc1Cl,nt,-20.9%,nt,1.7%[46.1 µM],17.3%[46.1 µM],-13.8%
CCC(NC(=O)c1cc(COc2cncc(Cl)c2)on1)c1ccncc1 (stereo not given),-2.9,nt,1.3,nt,nt,nt
CCOC(=O)N1CCC(NC(=O)c2cc(COc3ccc(F)cc3Cl)on2)CC1,10.8,i,5.0,-9.5%,1.5%,-16.4%
Cc1cccc(Nc2nc(N)c([N+](=O)[O-])c(NCc3ccco3)n2)c1,-3.4,?,21.0,?,1.5%,?
SMILES,Cycloheximide cs,VACV mCherry inh,Shiga toxin inh,Marburg entry inh,Lassa entry inh,Vaccinia Venus
C=C1[C@@H](O)[C@H](CC(C)C)N(Cc2ccccc2Br)S1(=O)=O,nt,?,nt,nt,nt,10µM*
O=C(N/N=C/c1ccc([N+](=O)[O-])o1)c1ccncc1,8.3,i[7.34 µM],4.6,-22.8%[46.1 µM],?,4.0%[7.34 µM]
Cc1cccc(/C=N\Nc2cn[nH]c(=O)c2Cl)c1,16.4*,-18.1%,35.9*,-22.4%,34.9%[14.3 µM],-12.2%
COc1cccc(C(=O)CC(=O)C(=O)Nc2cc(OC)ccc2OC)c1,-3.3,?,-2.2,-5.5%[46.1 µM],?,-2.4%
Cc1nc2nc(SCc3ccc(F)cc3Cl)nn2c(C)c1Cc1ccccc1,nt,-18.3%,nt,nt,1.8%[46.1 µM],-14.2%
COc1ccc(NC(=S)NC(=O)c2ccc(Br)o2)cc1,67.1*,i,96.4*,nt,nt,-13.6%
N#Cc1cccc(Nc2ncnc3c2cnn3-c2cccc(Cl)c2)c1,nt,-12.3%,nt,nt,-2.6%[46.1 µM],-14.6%
CNC(=O)COC(=O)c1ccccc1C(=O)c1ccc(Cl)c([N+](=O)[O-])c1,33.4*,?,41.2,nt,nt,?
CC(=O)c1cccc(NC(=O)CCc2nnc3ccc(NCc4ccc5c(c4)OCO5)nn23)c1,-0.3,nt,-11.3,nt,nt,nt
COc1cccc(/C=C2\SC(=O)N(CC(=O)NCCCn3ccnc3)C2=O)c1,10.8,?,28.9*,-2.2%[46.1 µM],14.7%[46.1 µM],-23.0%
Cc1cc(NC(=O)c2ccc(Br)o2)cc(-c2nc3ccccc3o2)c1O,nt,-8.5%,nt,11.7%[46.1 µM],0.8%[46.1 µM],1.8%
CC(=O)Nc1sc2c(c1C(c1ccc(F)cc1)N1CCOCC1)CCCC2 (stereo not given),-1.1,-14.7%,11.0,12.6µM*,-25.2%,?
COCCNc1nc2c(c(=O)n(C)c(=O)n2C)n1Cc1c(F)cccc1Cl,nt,-22.7%,nt,?,?,-15.4%
COc1cc2c(NC3CCN(C)CC3)nc(N3CCCN(C)CC3)nc2cc1OCCN(C)CCN(C)C,nt,-8.3%,nt,nt,nt,-18.2%
CC1CCN(S(=O)(=O)c2ccc3c(c2)c(=O)c(C(=O)NC(C)c2ccccc2)cn3C)CC1 (stereo not given),nt,-21.5%,nt,4.1%[46.1 µM],18.3%[46.1 µM],-10.2%
Cc1ccc(Cn2nnc(C(=O)Nc3cccc(C)c3C)c2N)cc1,1.9,nt,-1.6,?,-2.3%,nt
COc1ccccc1-c1cc2nc(C)cc(C)n2n1,16.8,i[7.34 µM],56.7*,4.8%[46.1 µM],7.7%,-8.6%[7.34 µM]
N/C(=N\OC(=O)CN1C(=O)c2ccccc2C1=O)c1ccc(Cl)cc1,1.0,-8.2%,11.0,nt,nt,-13.1%
O=C(Nc1ccc2ccccc2n1)c1ccccc1Cl,39.2*,nt,55.8*,nt,nt,nt
C/C(Cn1nnc([N+](=O)[O-])n1)=N\NC(=O)c1ccc(C)cc1,43.4*,?,81.8*,?,?,?
Cc1ccccc1/C=C/c1nc2ccccc2c(=O)[nH]1,44.7*,i,84.2*,?,?,-10.7%
Cc1csc(NC(=O)c2cc3c(s2)-c2ccccc2OC3)n1,58.6*,-21.9%,+,?,14.8%,?
CCc1nc(NC[C@H]2CCCO2)c(C#N)c2c1COC(C)(C)C2,nt,nt,nt,4.8%[46.1 µM],nt,nt
COc1cc2c(cc1OC)[C@@H]1O[C@](c3ccsc3)(C2)Oc2c1c(=O)oc1ccc(F)cc21,nt,nt,nt,28.4%[14.2 µM],nt,nt
O=c1c(-c2nc3ccccc3s2)cccn1Cc1ccccc1,51.2*,nt,101.7*,?,?,nt
COC(=O)CSc1nc(-c2ccccc2)cc(-c2ccco2)c1C#N,41.0*,nt,83.3*,?,-4.2%,nt
CCOc1ccc(/C(O)=C2/C(=O)C(=O)N(CCN(CC)CC)C2c2cccs2)cc1 (stereo not given),43.3*,nt,50.6*,nt,nt,nt
Cc1cn(-c2ccc(Br)cc2)[nH]c1=O,39.3*,-7.4%,63.6*,-3.1%,5.5%,-5.9%
